From PubChem
A selection: hits, their analogues and other compounds. The true share with any hit is near 10%.
Luciferase inh: blocks purified firefly luciferase enzyme activity; P08659; purified P. pyralis luciferase, luminescence, biochemical; 76,000 tested, 2.5% active; Potency, µM (highest dose often 115 µM), most hits filed as inhibitors; further: nearly all actives have a fitted effect of over 65% in size
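Luminescence read by CCD imager after adding enzyme (10nM final) to wells holding compound, titrated in qHTS. Substrates 10uM each D-luciferin and ATP; buffer 50mM Tris acetate pH 7.5, 10mM Mg acetate, Tween-20, BSA.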
HEK cytotox: kills HEK 293 cells; HEK 293 viability, ATP luminescence (CellTiter-Glo), 48-72 h; Potency, µM (top dose mostly 115 µM), most hits filed as inhibitors; 94,000 tested, 6.6% active; AID 1345083; further: nearly all actives have a fitted effect of over 60% in size
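Viability of HEK 293 cells, plated at 250 cells/well, was judged by cellular ATP after compound treatment for 48 or 72 hr. Luminescence was imaged 10 min after CellTiter-Glo addition at room temperature.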
NPR1 antag: human Npr1 receptor antagonism; AID 1347048; Potency, µM (top dose mostly 46.3 µM), usual class: inhibitors; 76,000 tested, 1.6% active; HEK293 hNpr1 GloSensor cGMP, ANP-stimulated luminescence; P16066; calls by dose curve; further: nearly all actives have a fitted effect of over 60% in size
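Compound pre-incubated 30 min at room temperature on GloSensor-loaded HEK293 cells stably carrying hNpr1 and the pGS-40F cGMP biosensor. Stimulation uses hNppA at 0.1 nM final; luminescence is taken at baseline and 20 min post-agonist.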
GPT2 inhibitor: inhibitors of human GPT2 alanine aminotransferase; Q8TD30; Recombinant GPT2, coupled pyruvate oxidase/HRP Amplex Red fluorescence; Potency, µM (top dose mostly 57.7 µM), most hits filed as inhibitors; 100,000 tested, 0.25% active; AID 1671188; further: nearly all actives have a fitted effect of over 60% in size
Target sequence (Q8TD30 whole entry, looked up): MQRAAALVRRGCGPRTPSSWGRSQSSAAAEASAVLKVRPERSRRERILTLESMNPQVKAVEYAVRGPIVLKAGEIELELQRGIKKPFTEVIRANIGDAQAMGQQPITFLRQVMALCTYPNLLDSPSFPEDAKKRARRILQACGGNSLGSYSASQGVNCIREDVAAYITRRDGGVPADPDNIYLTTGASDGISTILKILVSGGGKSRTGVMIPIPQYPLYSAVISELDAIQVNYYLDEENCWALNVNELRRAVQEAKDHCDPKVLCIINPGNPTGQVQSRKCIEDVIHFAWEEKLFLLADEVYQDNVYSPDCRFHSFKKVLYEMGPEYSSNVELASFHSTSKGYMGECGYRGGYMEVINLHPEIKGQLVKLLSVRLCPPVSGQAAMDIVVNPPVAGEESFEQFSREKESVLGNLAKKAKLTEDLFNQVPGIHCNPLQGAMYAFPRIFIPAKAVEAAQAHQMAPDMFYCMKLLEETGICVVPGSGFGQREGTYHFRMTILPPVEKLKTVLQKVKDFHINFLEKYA
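Fluorescence of coupled pyruvate oxidase/HRP/Amplex Red system (50uM Amplex, 30 min, dark) reports pyruvate formed by GPT2. Enzyme reaction: 10ng/uL GPT2, 2mM L-alanine, 250uM a-KG, 30 min room temperature, pH 7.5; 50uM AOA control.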
NIH3T3 tox: NIH 3T3 cell cytotoxicity; 94,000 tested, 4.3% active; NIH 3T3 viability, CellTiter-Glo ATP luminescence, 48-72 h; Potency, µM (top dose mostly 96.7 µM), most hits filed as inhibitors; further: nearly all actives have a fitted effect of over 55% in size
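Cells were seeded at 400 per well, treated with pin-transferred compound, and kept 48 or 72 hr at 37 °C before CellTiter-Glo addition and luminescence imaging of cellular ATP.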
NPR1 antag cnf: confirmation of human Npr1 natriuretic peptide receptor antagonists. shares compounds with NPR1 antag. HEK293 hNpr1 cGMP GloSensor luminescence, ANP-stimulated. Potency, µM (series often up to 57.6 µM), usual class: inhibitors. 1,400 tested, 76% active. AID 1347044; calls by dose curve; further: nearly all actives have a fitted effect of over 70% in size
NPR2 antag: selectivity test of Npr1 antagonists against human Npr2; shares compounds with NPR1 antag; HEK293 hNpr2 GloSensor cGMP luminescence, CNP-stimulated; Potency, µM (highest dose often 57.6 µM), usual class: inhibitors; 1,400 tested, 67% active; calls by dose curve; further: nearly all actives have a fitted effect of over 70% in size
FLuc inh counter: counter-screen for Npr1 antagonists: firefly luciferase inhibitors. 1,400 tested, 0.7% active. shares compounds with NPR1 antag. purified FLuc enzyme, luminescence, Km substrate. Potency, µM (top dose mostly 57.6 µM), usual class: inhibitors
GloSensor ctrl: counter-screen for Npr1 antagonists: GloSensor control cell line; HEK293 GloSensor cGMP, SNP-stimulated, luminescence; 1,400 tested, 69% active; Potency, µM (series often up to 57.6 µM), hits mostly inhibitors; AID 1347051; shares compounds with NPR1 antag; calls by dose curve; further: nearly all actives have a fitted effect of over 70% in size
Large screens that a line does not name were inactive (follow-up assays come after a bar, where shown). Unless noted, the call rests on the fitted dose curve; in most records, active means well fitted curve in the direction sought with a large enough effect; inconclusive means small, poorly fitted or top-dose-only effect, or another doubt; inactive means no such curve, though single readings can be large; an effect the other way counts as inactive or inconclusive.

O=C(c1cc(F)ccc1F)N1CCN(c2cc(-c3ccc(Cl)cc3)[nH]n2)CC1	HEK cytotox 35µM, NPR1 antag inconclusive, NIH3T3 tox 28µM | NPR1 antag cnf 27µM | NPR2 antag 24µM | FLuc inh counter inactive | GloSensor ctrl 31µM
Nc1nc(NCc2ccc(Cl)cc2Cl)cc(C2CC(O)C2)n1 (stereo unspecified)	HEK cytotox inconclusive, NPR1 antag 7.08µM, NIH3T3 tox inconclusive | NPR1 antag cnf 10.9µM | NPR2 antag 19.3µM | FLuc inh counter inactive | GloSensor ctrl 9.68µM
COC(=O)c1cccc(C(=O)N2CCC(Cc3nc(-c4ccc(F)cc4)no3)CC2)c1	HEK cytotox inconclusive, NPR1 antag 7.1µM, NIH3T3 tox inconclusive | NPR1 antag cnf 6.1µM | NPR2 antag 6.9µM | FLuc inh counter inactive | GloSensor ctrl 5.4µM
COc1cc(CN2CCC3(CCNCC3)C2)cc(OC)c1OC	HEK cytotox inconclusive
c1ccc(-c2ccc3ncc(Nc4ncccn4)n3n2)cc1	HEK cytotox inconclusive, NIH3T3 tox inconclusive
COc1ccc(C(=O)N[C@H]2CO[C@H]3[C@@H]2OC[C@@H]3n2nnnc2Oc2ccc3c(c2)OCO3)cc1	HEK cytotox inconclusive, NPR1 antag inconclusive
COc1ccc(OC)c(NC(=O)N2CCCN(C)c3ccccc32)c1	HEK cytotox inconclusive, NPR1 antag inconclusive, NIH3T3 tox inconclusive | NPR1 antag cnf inconclusive | NPR2 antag 12.2µM | FLuc inh counter inactive | GloSensor ctrl inactive
O=C(NCCCn1ccnc1)c1ccc(C2CCCNC2)cc1 (stereo unspecified)	none
O=C(c1ccc[nH]c1=O)N1CCC(n2cc(-c3nc(-c4ccccc4)no3)nn2)CC1	Luciferase inh inconclusive
COc1ccc(CN2CCC3(C2)C(=O)Nc2ccccc23)cc1 (stereo unspecified)	HEK cytotox inconclusive (no result: Luciferase inh, NPR1 antag)
COCc1nc(-c2ccc(OC3CCN(C(=O)CCc4ccc(OC)cc4)C3)cc2)no1 (stereo unspecified)	HEK cytotox inconclusive, NPR1 antag 14.1µM, NIH3T3 tox inconclusive | NPR1 antag cnf 27.3µM | NPR2 antag 27.3µM | FLuc inh counter inactive | GloSensor ctrl inconclusive
COc1cccc(F)c1-c1ccc2c(n1)c(=O)ncn2Cc1ccccc1	NIH3T3 tox inconclusive
CC1=NS(=O)(=O)N(C)C=C1C(=O)OCc1nc(-c2ccc(F)cc2)no1	HEK cytotox inconclusive, NPR1 antag 11.2µM | NPR1 antag cnf 21.7µM | NPR2 antag 21.7µM | FLuc inh counter inactive | GloSensor ctrl 21.7µM
CCOc1cc(C(=O)N2CCC(Cc3nc(-c4ccccc4)no3)CC2)cc(OCC)c1OCC	HEK cytotox inconclusive, NIH3T3 tox inconclusive
Cc1ccc2oc([C@H]3CCN(Cc4ccccn4)C3)nc2c1	Luciferase inh inconclusive, HEK cytotox inconclusive, GPT2 inhibitor inconclusive, NIH3T3 tox inconclusive
O=C(Nc1cccc(-c2ccc(F)cc2)c1)C1CCCN(C(=O)c2cccnc2)C1 (stereo unspecified)	HEK cytotox inconclusive, NIH3T3 tox inconclusive
COc1cccc(-c2noc(CC3CCN(C(=O)COc4cccc(C)c4)CC3)n2)c1	HEK cytotox inconclusive, NPR1 antag 20µM, NIH3T3 tox inconclusive | NPR1 antag cnf inconclusive | NPR2 antag 30.6µM | FLuc inh counter inactive | GloSensor ctrl 38.5µM
COC(=O)c1cccc(NC(=S)N[C@H]2CO[C@H]3[C@@H]2OC[C@@H]3n2cc(-c3ccccc3)nn2)c1	HEK cytotox inconclusive, NPR1 antag 11µM, NIH3T3 tox inconclusive | NPR1 antag cnf 12µM | NPR2 antag 17µM | FLuc inh counter inactive | GloSensor ctrl 12µM
O=C(C1CCCN1C(=O)NC1CCCC1)N1CCC(c2nc3ccncc3[nH]2)CC1 (stereo unspecified)	none (no result: Luciferase inh, NPR1 antag)
CN1CCC(NC[C@H]2O[C@H](Cc3cc(-c4cccc(O)c4)on3)CC[C@@H]2O)CC1	NPR1 antag inconclusive | NPR1 antag cnf inconclusive | NPR2 antag inactive | FLuc inh counter inactive | GloSensor ctrl inconclusive
CCOCCNC(=O)[C@@H]1CCCN1c1nccc(Nc2ccccc2Cl)n1	HEK cytotox inconclusive (no result: Luciferase inh, NPR1 antag)
Cc1ccccc1CN1CCCC2(Cc3ccccc3CNC2=O)C1 (stereo unspecified)	none (no result: Luciferase inh, NPR1 antag)
NC(=O)Cc1c[nH]c2ncc(-c3ccccc3C(F)(F)F)cc12	HEK cytotox inconclusive, NPR1 antag inconclusive | NPR1 antag cnf 31µM | NPR2 antag inconclusive | FLuc inh counter inactive | GloSensor ctrl 35µM
CCn1cc(CN2CCC(N3C(=O)C4(CCCCC4)C3c3ccncc3)CC2)c(C)n1 (stereo unspecified)	HEK cytotox inconclusive
Cc1ccc2c(ccn2CCNC(=O)C[C@H]2NC(=O)c3ccccc3NC2=O)c1	none
Cc1cccc(C(=O)N2CC(N(Cc3ccncc3)CC3CC3)C2)c1	NIH3T3 tox inconclusive (no result: Luciferase inh, NPR1 antag)
C[C@@H]1CN(C(=O)c2ccc(C(F)(F)F)cc2)C[C@@]1(O)C1CC1	none
CCOC(=O)C1=C(C)N=C2SC=C(CC(=O)NCc3ccco3)N2C1c1ccccc1Cl (stereo unspecified)	HEK cytotox inconclusive, NPR1 antag 11µM | NPR1 antag cnf inconclusive | NPR2 antag inconclusive | FLuc inh counter inactive | GloSensor ctrl inactive
COc1ccc(C(=O)N2CCC3(CC2)N=C(c2ccc(Cl)cc2)NO3)cc1F	HEK cytotox inconclusive, NPR1 antag 10µM | NPR1 antag cnf 19.3µM | NPR2 antag 19.3µM | FLuc inh counter inactive | GloSensor ctrl 21.7µM
CC1CCN(C(=O)CCC2(Cc3ccc4ccccc4c3)CCC(=O)N2)CC1 (stereo unspecified)	none
